From PubChem BioAssay AID435030 (The Scripps Research Institute Molecular Screening Center, 2010)
Screen size: about 330,000 compounds; about 940 (0.28%) were called active. Many of the other results were omitted from the sample, so actives are more common in it than they were. Values without a mark were called inactive. No stated cut-off is given here; in the data, active means inhibition above about 12%; inactive means the rest.

Assay: growth inhibition of E. coli expressing H. pylori AddAB, primary screen, AddAB inhibitor project, absorbance (AID 435030);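 further: 0% = vehicle wells of infected cells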
Settings: at 11.9 µM, active compounds read high

| SMILES | inhibition |
| --- | --- |
| C=CCOc1cccc(CNCc2cccnc2)c1 | 4.34% |
| O=C1N[C@H](Cc2ccccc2)C(=O)N[C@H]1Cc1cn(S(=O)(=O)c2ccccc2)c2ccccc12 | 3.88% |
| O=C(/C=C/c1ccc([N+](=O)[O-])o1)NNC(=O)c1ccc(F)cc1 | 97.8% (active) |
| O=C(N=C1SC2CS(=O)(=O)CC2N1c1cc(Cl)ccc1Cl)C1CC1 (centres undefined) | 1.12% |
| O=C(Cn1cc(C(=O)c2cccs2)c2ccccc21)NCc1cccs1 | -0.41% |
| CC(=O)/C(=N\Nc1ccc(Cl)cc1Cl)Sc1cccc2cccnc12 | -1.2% |
| COc1ccc(CNC(=O)CN(c2ccc(OC)c(Cl)c2)S(=O)(=O)c2ccc(C)cc2)cc1 | 0.77% |
| COc1ccc(Cl)cc1C(=O)OCC(=O)NCc1cccs1 | 0.75% |
| COc1ccc(N2CCN(S(=O)(=O)CCNC(=O)C34CC5CC(CC(C5)C3)C4)CC2)cc1 | 3.21% |
| O=C(CSc1ccc(-c2ccco2)nn1)Nc1cccc(F)c1 | 1.52% |
| NC(=O)COC(=O)c1sc2cc(F)ccc2c1Cl | 1.69% |
| COc1cc(C)c(C(C)C)cc1S(=O)(=O)n1ccnc1 | 2.64% |
| O=C(NCCCN1CCCCCC1)C1CC(=O)N(C2CCCC2)C1 (centres undefined) | -0.68% |
| Cn1ccc(=Nc2ccc(NC(=O)c3ccc(N=c4ccn(C)c5ccc([N+](=O)[O-])cc45)cc3)cc2)cc1 | 95.1% (active) |
| Cc1nnc(SCCCCSc2nnc(C)c(=O)[nH]2)[nH]c1=O | -1.42% |
| Cc1nc2ccccc2nc(=O)c1NNc1ccc([N+](=O)[O-])cc1 | 0.52% |
| CSC(=S)N/N=C/c1c[nH]c2ccccc12 | 14.4% (active) |
| COc1cccc(C(=O)N2CCC(n3nccc3NC(=O)C3CCOC3)CC2)c1 (centres undefined) | 0.08% |
| CC1C(=O)N2CCCc3cc(S(=O)(=O)NCc4ccc(F)cc4)cc1c32 (centres undefined) | -1.44% |
| COc1ccccc1NC(=S)N1CCN(c2ccc(F)cc2)CC1 | -2.49% |

| SMILES | inhibition |
| --- | --- |
| CC1(C)CC(=O)c2cnc3nc4ccccc4n3c2C1 | -0.86% |
| Cc1onc(NC(=O)c2ccc([N+](=O)[O-])o2)c1Br | 9.34% |
| Cc1ccc(NC(=O)C(C)Sc2nnc(C3CC3)n2C2CC2)cc1S(=O)(=O)N1CCOCC1 (centres undefined) | -0.26% |
| Cc1cc(C)c(S(=O)(=O)N2CCCC2CNC(=O)c2ccc3c(c2)OCO3)c(C)c1 (centres undefined) | 2.32% |
| O=C(CCc1ccc(S(=O)(=O)N2CCOCC2)cc1)OCC(=O)c1ccc(Br)cc1 | 3.02% |
| O=C1Nc2cc(Cl)c(Cl)cc2N(O)N1c1cc(Cl)cc(Cl)c1 | -1% |
| COC(=O)N/N=C/c1cn(CCCOc2ccc(C)cc2)c2ccccc12 | 3.22% |
| CS(=O)(=O)N(CC(=O)Nc1ccc(Cl)c(Cl)c1)C1CCCCC1 | -0.7% |
| CCOC(=O)c1ccc(NC(=O)Cc2cccs2)cc1 | 3.49% |
| Cc1cc(C)cc(C(=O)NC2C(=O)N3C(C(=O)O)=C(CSc4nnc(C)s4)CSC23)c1 (centres undefined) | -1.61% |
| O=C(NCC#CCSc1nnc(-c2cccc3ccccc23)o1)c1cccs1 | 12.4% (active) |
| Cc1cccc(NC(=O)c2ccc([N+](=O)[O-])o2)c1 | 38.2% (active) |
| CC1CCCN(C(=O)c2ccc3c(c2)C(=O)N(CCC2=CCCCC2)C3=O)C1 (centres undefined) | 22.9% (active) |
| CCCCNC(=O)C1(c2ccc(OC)cc2)CCOCC1 | 0.97% |
| CCCCCCn1cc(C(=O)O)c(=O)c2cc(F)c(N3CCCCC3)cc21 | -1.14% |
| CCOC(=O)c1ccccc1N1C(=O)C2Sc3[nH]c(=O)sc3C(/C=C/c3ccccc3)C2C1=O (centres undefined) | 2.63% |
| CCOc1cccc(/C=N/NC(=S)NCCN2CCOCC2)c1O | -0.42% |
| Cn1nnc2cc(C(=O)NCCC3=CCCCC3)ccc21 | 0% |
| Cc1ccc(-c2nnc(CN3CCN(C)CC3)o2)cc1 | -0.67% |
| Cc1ccc(Cl)cc1NC(=S)N(CCN(C)C)Cc1cccs1 | 4.63% |

| SMILES | inhibition |
| --- | --- |
| Cc1cc(OC(C)C(=O)Nc2ccc(S(=O)(=O)Nc3onc(C)c3C)cc2)cc(C)c1Cl (centres undefined) | -1.11% |
| Cc1cn(C2C=CC(CO)O2)c(=O)[nH]c1=O (centres undefined) | 20.5% (active) |
| CC(C)(C)OC(=O)C1=C(CO)CS[C@@H]2[C@H](NC(=O)Cc3ccccc3)C(=O)N12 | 0.4% |
| Cc1nnc(NC(=O)Cn2c(=O)sc3ccccc32)s1 | 3.04% |
| COC(=O)c1oc2ccc(Br)cc2c1NC(C)=O | -2.24% |
| O=[N+]([O-])c1ccc(N=Cc2c(O)ccc3ccccc23)cc1 | 39.5% (active) |
| CCn1c(/C=C/Nc2ccccc2)[n+](CC)c2ccc(C(=O)OCC(F)(F)F)cc21 | -1.7% |
| COc1ccc(C(=O)c2oc3ccc(Br)cc3c2NC(C)=O)cc1 | 100% (active) |
| Cc1ccc(S(=O)(=O)c2ccc(Cl)cc2)cc1S(=O)(=O)NC(C(=O)O)C(C)C (centres undefined) | 3.7% |
| O=c1ccc2c(-c3ccccc3S(=O)(=O)O)c3ccc(O)c(O)c3oc-2c1O | 22.5% (active) |
| O=C(Cn1c(=O)sc2ccccc21)Nc1nc2c(s1)CCCC2 | 12.5% (active) |
| CCn1c(=O)c([N+](=O)[O-])c(NCc2ccc3c(c2)OCO3)c2ccccc21 | -0.08% |
| O=C(Nc1cccc(O)c1)c1ccc(C(=O)c2ccccc2)o1 | 1.45% |
| Oc1ccc(Br)cc1/C=N/Nc1ccccn1 | 4.69% |
| CCOc1ccccc1NC(=O)COc1ccc(S(=O)(=O)N2CCCC2)cc1 | 2.68% |
| Cc1ccc(COc2ccc(C(=O)NN)cc2)cc1 | 3% |
| CSCCC(NC(=O)c1cc([N+](=O)[O-])cc([N+](=O)[O-])c1)c1nc2ccccc2[nH]1 (centres undefined) | 2.67% |
| CCn1cc(CN2CCN(CC(C)(C)C)C(CCO)C2)c2ccccc21 (centres undefined) | -1.04% |
| NC(=O)NCCCC(=O)O | 4.03% |
